NRP1-CendR mod – NRP-1/CendR interaction modulation. FAM-RPARPAR peptide binding to NRP-1, fluorescence polarization. inhibition, % at 25 µM. actives 0.85% (n = 360,000);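 active means inhibition or corrected inhibition above about 18%, plus a signal ratio from 0.5 to 1.5, limit read from the data, passing the limit was not always enough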
Target sequence (O14786 whole entry, looked up): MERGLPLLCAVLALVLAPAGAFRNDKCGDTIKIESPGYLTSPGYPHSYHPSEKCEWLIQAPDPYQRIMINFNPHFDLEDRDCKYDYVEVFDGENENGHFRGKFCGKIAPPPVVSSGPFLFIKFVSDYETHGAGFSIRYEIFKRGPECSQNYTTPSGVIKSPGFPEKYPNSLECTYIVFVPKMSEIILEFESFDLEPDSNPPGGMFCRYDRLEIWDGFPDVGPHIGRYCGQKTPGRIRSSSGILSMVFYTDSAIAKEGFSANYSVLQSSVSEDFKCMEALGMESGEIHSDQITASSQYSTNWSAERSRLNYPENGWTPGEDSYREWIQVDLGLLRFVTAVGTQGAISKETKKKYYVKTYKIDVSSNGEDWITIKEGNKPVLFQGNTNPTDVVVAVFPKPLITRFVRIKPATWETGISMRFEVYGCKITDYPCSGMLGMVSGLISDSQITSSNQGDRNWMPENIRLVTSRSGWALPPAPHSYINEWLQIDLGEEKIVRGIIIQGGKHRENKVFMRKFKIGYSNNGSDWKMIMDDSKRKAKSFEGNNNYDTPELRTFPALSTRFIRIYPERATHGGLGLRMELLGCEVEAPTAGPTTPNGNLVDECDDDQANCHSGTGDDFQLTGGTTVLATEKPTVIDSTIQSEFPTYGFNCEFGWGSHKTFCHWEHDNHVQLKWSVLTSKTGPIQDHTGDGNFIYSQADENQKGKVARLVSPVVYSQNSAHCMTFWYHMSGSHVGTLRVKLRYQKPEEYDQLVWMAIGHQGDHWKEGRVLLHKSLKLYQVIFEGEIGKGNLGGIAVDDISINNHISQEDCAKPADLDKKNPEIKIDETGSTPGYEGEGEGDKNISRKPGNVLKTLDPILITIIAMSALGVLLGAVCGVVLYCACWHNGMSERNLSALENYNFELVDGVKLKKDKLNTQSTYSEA
ALR H2O2 inh – inhibitors of human sulfhydryl oxidase ALR; inhibition, % (test concentration not listed); actives 3.8% (n = 290,000); P55789; AID 485317; purified ALR, DTT oxidation, H2O2 HRP-luminol luminescence;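 active means mean replicate inhibition above about 79%, with every replicate also reaching it, limit read from the data; inconclusive means only one of the two criteria met; inactive means mean below limit and not every replicate reaching it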
PfM18AAP inh – PfM18AAP enzyme inhibition; inhibition, % at 7.35 µM; actives 1.2% (n = 290,000); recombinant PfM18AAP, H-Glu-NHMec fluorogenic cleavage; AID 1822;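 active means inhibition above the campaign mean inhibition over all tested compounds plus 3 SD, cut at about 28% in these data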;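 further: 0% = plate median of test compound wells and 100% = 2 mM ZnCl2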
APOBEC3G inh – APOBEC3G (human) deaminase inhibition; AID 493012; inhibition, % at 20 µM; recombinant A3G, ssDNA deamination FAM/TAMRA fluorescence; actives 0.28% (n = 330,000); Q9HC16;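 active means inhibition of at least 40% at 20 µM, with no more than 30% in the related APOBEC3A deaminase screen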;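 further: plate controls were DMSO wells with A3G for no effect and wells lacking A3G enzyme for full effect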
APOBEC3A inh – inhibitors of human APOBEC3A DNA deaminase | actives 0.41% (n = 330,000) | recombinant A3A, FAM/TAMRA ssDNA deamination fluorescence | P31941 | AID 493011 | inhibition, % at 20 µM;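 active means at least 40% inhibition at 20 µM here, with at most 30% in a related deaminase screen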;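 further: plate controls were A3A with DMSO for no effect and wells lacking A3A enzyme for full effect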
Yeast superoxide – caloric restriction mimetics inhibiting age-related superoxide in yeast; S. cerevisiae aged cells, superoxide DHE fluorescence; stronger effect = lower value; superoxide response (% of plate mean), % at 10 µM; actives 0.18% (n = 330,000); AID 2690;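 active means superoxide response under a set limit, about three screen SD below normal, cut at about 65% in these data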;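 further: yeast aged for seven days with compound at 30 °C before DHE staining; 100% = average MFI of all compound-treated wells on the plate with controls excluded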
Starred values were filed as active, the others as inactive; ? = inconclusive; · = no result given. Rows were chosen to be rich in hits. Some 5.2% of all compounds tested hit in one or more screens of this group.

SMILES	NRP1-CendR mod	ALR H2O2 inh	PfM18AAP inh	APOBEC3G inh	APOBEC3A inh	Yeast superoxide
O=C(CSc1nnnn1Cc1ccccc1)Nc1cccc(F)c1	-6	·	1	-9	-2	110
CC1(c2nnc(Cc3ccccc3)o2)CC(c2cccc(Cl)c2)=NO1 (stereo not drawn)	28*	·	·	-12	-1	98
CCOc1ccc(NC(=O)c2nn(C)c(C(=O)Nc3ccc(OCC)cc3)c2[N+](=O)[O-])cc1	3	2	10	-9	-5	105
Cc1ccnc(SCC(=O)Nc2sc3c(c2C#N)CCCC3)n1	6	2	-8	-6	-15	108
CCOC(=O)Nc1cccc(Nc2ccccc2)c1	-1	99*	0	-2	-1	85
O=C(CSc1ccc(C(F)(F)F)cc1[N+](=O)[O-])Nc1ccc2ccccc2c1	6	99*	-8	0	2	106
COc1ccc2nc(NC(=O)CSc3nnc(C)n3N)sc2c1	-1	3	-6	-6	-3	85
Cc1ccc(NC(=O)c2ccc(Cl)cc2[N+](=O)[O-])nc1	-2	-10	4	-5	-2	99
c1cc(C2OCCN2CC2COC3(CCCC3)O2)ccn1 (stereo not drawn)	-5	-26	-9	-5	-2	90
COc1ccc(NC(=O)c2cc(=O)[nH]c(=O)[nH]2)cc1S(=O)(=O)Nc1ccccc1Cl	6	10	6	-8	4	94
CCN(CC)C(=O)C(c1ccccc1)S(=O)(=O)N1CCOCC1 (stereo not drawn)	-6	·	·	·	·	·
CCOC(=O)c1c(NC(=O)COC(=O)CCS(=O)(=O)c2ccc(C)cc2)sc(C)c1C	-7	94*	7	2	1	85
CSc1nc(-c2ccc(C)cc2)nc(N)c1C#N	-1	-10	3	-5	-2	104
C=CCn1c(C(C)NC(=O)c2cccc(C)c2)n[nH]c1=S (stereo not drawn)	11	93*	20	11	-2	95
CCNC(=S)NN(c1ccccc1)c1ccccc1	19	98*	-15	-2	1	102
CCC(CO)Oc1cc(NCc2ccc(C(C)(C)C)cc2)c2ncn(C(C)C)c2c1 (stereo not drawn)	4	-19	·	-7	-3	115
COc1ccc(/C(C)=N/NC(=O)Cc2c(C)nc(C)[nH]c2=O)cc1	4	5	-3	-1	1	104
COc1ccc(Cl)cc1NC(=S)NNC(=O)c1cccnc1	13	89*	-5	-5	-4	98
O=C(NCCCN1CCOCC1)c1cc2c(s1)CSC2	-14	99*	2	-2	2	113
C/C(=N\Nc1nccnc1Cl)c1ccc(F)cc1	5	2	14	-7	-2	136
CCOC(=O)c1cc(C)sc1/N=C/C1=C(O)CCCC1=O	-2	32	-2	-3	1	80
O=C1COc2ccc(-c3csc(NCC4CCCO4)n3)cc2N1 (stereo not drawn)	0	87*	-5	-4	-3	109
O=C(Cn1cc(S(=O)(=O)Cc2ccccc2)c2ccccc21)Nc1ccccc1	-2	·	-8	-1	-1	110
COc1cc(NCCCCC(C)N)c2nccc(C)c2c1 (stereo not drawn)	9	·	·	·	·	·
CCOC(=O)[C@]12CCC=C1N(Cc1ccco1)C(=O)[C@H](CC(=O)N1CCN(C(=O)C3CC3)CC1)C2	-6	·	·	·	·	·
SMILES	NRP1-CendR mod	ALR H2O2 inh	PfM18AAP inh	APOBEC3G inh	APOBEC3A inh	Yeast superoxide
C=CCN1c2ccccc2[C@]23C[C@@H](C(=O)OC)N(C(=O)c4ccco4)C2=NC(C(=O)OC)=C(C(=O)OC)[C@H]13	20	2	·	-7	-3	90
O=C(NCc1ccc2c(c1)OCO2)c1ccc(CS(=O)Cc2cccc(Cl)c2)o1 (stereo not drawn)	10	94*	5	-7	-9	99
O=C(c1cccc(F)c1)N1CCC(c2nc3ccccc3s2)CC1	6	100*	10	2	-3	105
CN(C)c1ccc(/C=C/c2cc[n+]([O-])cc2)cc1	·	99*	6	-17	-12	94
Cc1cc(=O)[nH]c(SCC(=O)Nc2ccc3c(c2)OCCO3)n1	4	-2	19	-1	-1	97
Cc1cc(NC(=O)Nc2cccc(C)c2C)no1	-10	99*	2	-6	-4	99
NC(=O)C1CCCN(C(=O)c2ccc3nc(Cc4cccc(Cl)c4)oc3c2)C1 (stereo not drawn)	27*	-7	-1	-7	-4	82
O=C(c1ccco1)n1nc(-c2ccccc2)nc1NCc1ccco1	0	78*	5	-1	0	98
